Laboratory results taken from ChEMBL document CHEMBL4513216, “Probing the Open Global Health Chemical Diversity Library for Multistage-Active Starting Points for Next-Generation Antimalarials” (ACS Infect Dis, 2020).
Out of some 69,000 compounds screened, about 8,600 (12%) showed an effect of 50% or more. Shown is part of a subset that was picked to be rich in strong results.

What follows are molecules tested on Plasmodium berghei (assay: Screen against P. berghei liver stage (PbLuc), transformed with Luciferase, at 10uM). Settings: tested at 10 uM.
Type: functional, HepG2
In the case of `C=C(C)CN1CCC(NC(=O)NCCc2cccc(C(N)=O)c2)CC1`, the INHIBITION is reported as 57.3%.
In the case of `COc1cc(C(C)=O)ccc1OCCNCc1ccco1`, the INHIBITION is reported as 5.67%.
For `O=C(c1ccc(NCc2cccc(F)c2)cc1)N1CCC(CO)CC1`, the INHIBITION was -92.5%.
Work on `CN(C)CCNc1ccc(-c2nc(COc3ccccc3)no2)cn1` yielded an INHIBITION of 56.5%.
`COc1ccc(NC(=O)CN2CCS(=O)(=O)CC2)cn1` gave an INHIBITION of -2.55%.
In the case of `Cc1cc2nc(SCC(=O)NC(C)C)n(Cc3ccco3)c(O)c-2n1`, the INHIBITION is reported as 12.6%.
`CS(=O)(=O)NCC1CCCN(Cc2ccc(F)c3cccnc23)C1` (stereo not drawn) gave an INHIBITION of 18.5%.
For `CC(=O)NC1CCN(C(=O)Nc2cccc(SC(F)F)c2)CC1`, the INHIBITION was 27.9%.
For `O=C1CN(CC2CC2)Cc2nc(NCCc3ccccn3)sc21`, the INHIBITION was 23.4%.
For `Cc1cccc2cc(CN3CCCN4CCC[C@H]4C3)c(=O)[nH]c12`, the INHIBITION was 34.9%.
Molecule `Cn1cccc1C(=O)N1C[C@H]2CN(CC3CC3)C(=O)[C@H]2C1` has an INHIBITION of 2.26%.
With `Cc1ccc(S(=O)(=O)NCCc2nnc[nH]2)c2cccnc12` the INHIBITION was 33.7%.
In the case of `CN(Cc1nnnn1C1CC1)CC1COc2ccccc2O1` (stereo not drawn), the INHIBITION is reported as 17.5%.
For `NCC1CCCCN1C(=O)Cc1cccc(Cl)c1` (stereo not drawn), the INHIBITION was 19%.
`O=C(NCCCn1cncn1)c1ccc(-c2ccco2)[nH]c1=O` was tested, and the INHIBITION was 56.3%.
`CCCS(=O)(=O)NCc1cccnc1OCc1ccccc1` showed an INHIBITION of 50.4%.
In the case of `CCCc1nnc2sc(-c3cc(C(C)C)n[nH]3)nn12`, the INHIBITION is reported as 35.7%.
For `CCNC(=O)[C@@H]1C[C@H](N)CN1C(=O)c1cccc(CCC(C)(C)O)c1`, the INHIBITION was 17.5%.
Work on `Cc1cc(C(=O)NCc2cccnc2N2CCCC(O)C2)[nH]n1` (stereo not drawn) yielded an INHIBITION of 34.5%.
`Cc1nc(C)n(CC2CCCN2CCOc2ccccc2C#N)n1` (stereo not drawn) was tested, and the INHIBITION was 17.4%.
`c1cnnc(NCC2CN(CC3CCOCC3)CCO2)c1` (stereo not drawn) gave an INHIBITION of -35.7%.
In the case of `CCOC(=O)c1cc(C(C)(O)CCC=C(C)C)on1` (stereo not drawn), the INHIBITION is reported as 37.8%.
`Nc1cc(C(=O)N2C[C@@H]3CC[C@H]2CN(Cc2cccnc2)C3)ccn1` was tested, and the INHIBITION was 4.64%.
`CSc1nc(C)cc(N2CCC(c3ncc[nH]3)CC2)n1` gave an INHIBITION of 44.6%.
`Cc1ccc(C(CNCc2c[nH]nc2C)N(C)C)cc1` (stereo not drawn) showed an INHIBITION of -4.33%.
In the case of `Cc1cccc(CC(=O)N2CCOCC2c2c(C)n[nH]c2C)c1` (stereo not drawn), the INHIBITION is reported as 53.8%.
`Cc1nc(N2CCCC2)ncc1-c1cc(O)nc(N2CCCCC2)n1` showed an INHIBITION of 36.6%.
In the case of `CNC(=O)N1CC[C@@H]2CN(Cc3cccnc3)S(=O)(=O)[C@@H]2CC1`, the INHIBITION is reported as 22.2%.
`CS(=O)(=O)c1ccc2c(c1)N(C(=O)Cc1ccc(F)cc1)CCC2` was tested, and the INHIBITION was 47.7%.
`CNC(=O)CCN(C)c1nc(-c2ccncc2)nc2c1CCNC2` showed an INHIBITION of 35.8%.
Work on `O=C(NCCN1CCOCC1)c1ccn(-c2ccc3ccccn23)n1` yielded an INHIBITION of 47.2%.
Work on `Cc1nc(CN2CCn3cc(CNC(=O)C4CCC4)nc3C2)cs1` yielded an INHIBITION of -3.1%.
Work on `CCC(O)CN1CCN(C(=O)Cc2ccccc2Cl)CC1` (stereo not drawn) yielded an INHIBITION of 18.625%.
With `O=C1NCCN1C1CCN(c2ccnc(-c3ccccc3)n2)CC1` the INHIBITION was 73.1%.
In the case of `O=C(Cc1cnc(-n2cccc2)s1)NCCCO`, the INHIBITION is reported as -1.99%.
`CC(=O)N1CCCC1c1cc(Nc2nnc(C)s2)nc(C)n1` (stereo not drawn) gave an INHIBITION of 26.8%.
`Clc1ccc(-c2nc(CN3CCCC3Cn3cncn3)co2)cc1` (stereo not drawn) was tested, and the INHIBITION was -24.2%.
Work on `CC(C)c1nccc(CN(C)Cc2cnn(-c3ccccc3)c2)n1` yielded an INHIBITION of 51.7%.
Molecule `Cc1c(CCC(=O)Nc2ccc(Cl)cn2)cnn1C` has an INHIBITION of -23.4%.
`CN(C)C(=O)N1Cc2ncn(C)c2C(COCC2CCOCC2)C1` (stereo not drawn) gave an INHIBITION of 6.6%.
In the case of `CCOC1CCN(C(=O)NCCc2ccn(-c3ccccc3)n2)CC1`, the INHIBITION is reported as -10.1%.
`CC(=O)N1CCC2(CC1)CC(N1CCOCC1)c1ccc(C)cc12` (stereo not drawn) showed an INHIBITION of -39.2%.
For `c1cncc(-c2nc3c(c(NCC4(c5ccncc5)CC4)n2)CCC3)c1`, the INHIBITION was -5.38%.
In the case of `CCN(CC)c1ncc(Cl)c(C(=O)NC2CCc3nccn3C2)n1` (stereo not drawn), the INHIBITION is reported as 76.7%.
Work on `OCC1N(Cc2ccco2)C2CCC1(O)CC2` (stereo not drawn) yielded an INHIBITION of 32.8%.
`CC(C)=CCN1C[C@@H]2CC[C@H]1CN(Cc1cc(=O)[nH]c(=O)[nH]1)C2` showed an INHIBITION of 39%.
In the case of `CC(C)c1cc(NC(=O)CN2CCCC(Cn3cncn3)C2)on1` (stereo not drawn), the INHIBITION is reported as 5.58%.
Work on `Cc1nc(C2CCCN(S(C)(=O)=O)C2)sc1Br` (stereo not drawn) yielded an INHIBITION of -7.66%.
`COc1cc(C(=O)NCCS(=O)(=O)N(C)C)c2ccccc2n1` gave an INHIBITION of 52.9%.
`O=C(NCCc1nnc2n1CCCCC2)N1CCC2(CCCC2)CC1` was tested, and the INHIBITION was -56.9%.
`CCN1CCC(NC(=O)c2ccc(F)cc2I)CC1` showed an INHIBITION of 2.7%.
Work on `Cc1cc(NC(=O)c2nn(C3CCS(=O)(=O)C3)c3c2CCCC3)no1` (stereo not drawn) yielded an INHIBITION of 26.7%.
In the case of `O=C1[C@H]2CN(Cc3ccncc3)C[C@H]2CN1c1cncnc1`, the INHIBITION is reported as 32.8%.
